PubChem BioAssay (NCI)
About 79,000 compounds went through this panel and 15% of them were active in at least one assay; those are over-represented in the sample as a whole. Values without a mark were called inactive. Calls of active or inactive are those of the source. Cut-off read from the data, not from the text of the source: active = growth inhibition above about 70%; inactive = the rest. Where a SMILES comes first, the peptide text is derived from it. The star is where a group is joined. Myristoyl = CCCCCCCCCCCCCC(=O)*

How the values were obtained:
[1] = NCI Yeast Anticancer Drug Screen. Data for the rad50 strain (AID 155);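 note: 0% = growth of vehicle-only cultures of the same strain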; conditions: S. cerevisiae rad50 strain growth inhibition; at 50.0 µM; hits give high values
How it was run: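 A DNA repair-deficient yeast mutant serves as the test organism; compound-induced growth inhibition is calculated against vehicle-treated cells.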

[2] = NCI Yeast Anticancer Drug Screen. Data for the mec2-1 strain (AID 157); conditions: S. cerevisiae mec2-1 strain, at 50.0 µM, hits give high values
How it was run: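 Using mec2-1 yeast: add compound, measure growth, express inhibition versus vehicle-treated cultures.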

[3] = NCI Yeast Anticancer Drug Screen. Data for the sgs1 mgt1 strain (AID 161);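 note: 0% = growth of cultures given vehicle only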; conditions: S. cerevisiae sgs1 mgt1 strain, at 50.0 µM, hits give high values
How it was run: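 This yeast growth screen uses a strain with defined DNA-repair lesions; compound-treated growth is compared with vehicle-treated growth.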

[4] = NCI Yeast Anticancer Drug Screen. Data for the cln2 rad14 strain (AID 165);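 note: 0% = growth equal to vehicle treated cultures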; conditions: S. cerevisiae cln2 rad14 strain, at 50.0 µM, hits give high values
How it was run: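 Yeast strain cln2 rad14, bearing defects in cell cycle control and DNA repair, serves as the test system; values reflect growth inhibition compared with vehicle.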

[5] = NCI Yeast Anticancer Drug Screen. Data for the bub3 strain (AID 167); conditions: S. cerevisiae bub3 mutant strain, at 50.0 µM, hits give high values
How it was run: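 Inhibition values come from growth of compound-treated mutant yeast normalised to vehicle-treated controls.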

[6] = NCI Yeast Anticancer Drug Screen. Data for the mlh1 rad18 strain (AID 175); conditions: S. cerevisiae mlh1 rad18 strain growth inhibition; at 50.0 µM; hits give high values
How it was run: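 Steps: expose repair-defective yeast to compound; measure growth; express inhibition against vehicle-treated controls.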

| Compound | growth inhibition [1] | growth inhibition [2] | growth inhibition [3] | growth inhibition [4] | growth inhibition [5] | growth inhibition [6] |
| --- | --- | --- | --- | --- | --- | --- |
| CCSC(N)=Nc1ccccc1 (tested in a mixture with another compound) | 13.2% | 9.5% | 21.8% | 13.3% | 12.1% | 18.1% |
| O=C(/C(=N\Nc1ccc([N+](=O)[O-])cc1[N+](=O)[O-])c1ccccc1)c1ccccc1 | -11.6% | -11.7% | -2.5% | -20.8% | 2.95% | -1.3% |
| CN1CCc2cc3c(cc2C(=O)Cc2ccc4c(c2C1)OCO4)OCO3 | -14.7% | -13.8% | -8.35% | 10.4% | -13.4% | -27.3% |
| O=C(OC(C[n+]1ccccc1)c1ccccc1)c1ccccc1 (stereo unspecified) | -0.55% | -0.9% | 4.5% | 14.5% | -6.4% | 34% |
| CC(=O)Nc1ccc2c([N+](=O)[O-])cccc2c1-c1c(NC(C)=O)ccc2c([N+](=O)[O-])cccc12 | 44.2% | 10.8% | 35.4% | 10.8% | 5.55% | 30.4% |
| N#Cc1ccc(OCCSCCCCCCCCCCSCCOc2ccc(C#N)cc2)cc1 | -16.8% | -20.9% | -19.8% | -6.05% | -1% | -15.8% |
| O=C1CCSC(=S)N1c1ccccc1 | 38.2% | 4.8% | 23.8% | -32.2% | -5.4% | 27.1% |
| Cc1nnnn1-c1ccc([N+](=O)[O-])cc1 | 8.45% | 8.35% | -1.5% | -17.6% | 0.75% | 7.4% |
| O=[N+]([O-])c1ccc(C2CC(c3ccccc3)=NN2c2ccccc2)cc1 (stereo unspecified) | 7.65% | -8.85% | 1.3% | -8.9% | 17.9% | -9.05% |
| NCCCCN(CCCN)C(=O)c1ccccc1 | 5.5% | -2.2% | -17.8% | 1.8% | -14.3% | -68.9% |
| OC(c1ccccc1)C1(O)CCCCC1 (stereo unspecified) | -10.8% | -5.25% | -1.7% | -52.5% | -17.1% | 9.75% |
| CCCOc1ccc(C(=O)C(C(c2ccccc2)N2CCOCC2)N2CCOCC2)cc1 (stereo unspecified) | -71.2% | 22.5% | 21% | 36.7% | 35.8% | 54% |
| C(#Cc1ccccc1)/C=C/C(=C\c1ccccc1)c1ccccc1 | 6.6% | 4.9% | -4.9% | 11.8% | 20.8% | 33.5% |
| Cn1c([N+](=O)[O-])cnc1COc1ccc(NC(=O)CN2CCOCC2)cc1 | 27% | 1.05% | 19.9% | 33.2% | 10.3% | 18.2% |
| N#C/C(=C\c1cccs1)C(N)=S | 6.85% | -18.6% | -6.45% | -31.2% | -9.1% | 1.65% |
| Nc1ccc([N+](=O)[O-])cc1C(=O)Oc1ccccn1 | 9.15% | 5% | 8.5% | 10.8% | -3.6% | 19% |
| N#C/C=C/c1cccc(Cl)c1 | 39.1% | 7.9% | 1.9% | 14.3% | 14.3% | 16.9% |
| Fc1ccc(N2CSC(=S)N(c3ccc(F)cc3F)C2)c(F)c1 | 8.95% | -5.7% | 31.5% | 6.8% | 28.9% | 18.8% |
| NC1=NC(c2ccc(Cl)cc2)N(c2ccc(S(N)(=O)=O)cc2)C(N)=N1 (stereo unspecified) | 9.05% | -4.35% | -24.5% | -21.9% | -11.3% | 21.6% |
| Nc1c(-c2nc3ccccc3s2)[n+]([O-])c2ccccc2[n+]1[O-] | 7.45% | 20.6% | 19% | 29.6% | -57.8% | 15.9% |
| Nc1nc(N)nc(Cc2ccccc2)n1 | -24.4% | -3.45% | -17.9% | -58.4% | -15% | -57.9% |

| Compound | growth inhibition [1] | growth inhibition [2] | growth inhibition [3] | growth inhibition [4] | growth inhibition [5] | growth inhibition [6] |
| --- | --- | --- | --- | --- | --- | --- |
| CCCCC(=O)NC1=CC(=O)c2ccccc2C1=O | 41.2% | 30.4% | 47.1% | 29.6% | 56.1% | 45.8% |
| CCOC(=O)C1(C(C)C)OC2(O)C3CCCN3C(=O)C(C(C)C)N2C1=O (stereo unspecified) | 8.45% | 10.5% | -3% | 20.3% | 8.8% | 17.4% |
| Cc1ccc(SCC(CF)OC(C)n2cnc3c(Cl)nc(N)nc32)cc1 (stereo unspecified) | 14.3% | 1.05% | 30.6% | 39.6% | 41.7% | -36.7% |
| O=C(O)CC(NC(=O)OCc1ccccc1)C(=O)OCc1ccccc1 (stereo unspecified) | 0.55% | 17.9% | -12.3% | -16.6% | -21.1% | -20.1% |
| Nc1nc(Sc2ccc([N+](=O)[O-])c3nonc23)c2[nH]cnc2n1 | 17.1% | 7.25% | -20.4% | 17.2% | 29.1% | 34.6% |
| CS/N=C(/c1ccc(/C(=N/SC)N(C)C)cc1)N(C)C | 0.9% | -8.5% | 8.8% | -5.35% | -24.4% | 5.75% |
| COc1cccc2cc(C(=O)Nc3ccccc3)c(=N)oc12 | 2.75% | 12.7% | -31% | 9.3% | -37.9% | -43% |
| CC(=O)NC(=O)CC(=O)c1ccccc1 | -2.2% | -12.8% | -13.4% | 13.9% | -4.7% | -18.3% |
| Nc1ccc(OCCCc2c(N)nc(N)nc2N)c(Cl)c1 | 98% (active) | 99.1% (active) | 99.3% (active) | 98.2% (active) | 98.3% (active) | 98.5% (active) |
| CC[C@@H](C)[C@H]([C@H](CC(=O)N1CCC[C@@H]1[C@@H](OC)[C@H](C)C(=O)N[C@H](Cc1ccccc1)c1nccs1)OC)N(C)C(=O)[C@H](NC(=O)[C@@H](C(C)C)N(C)C)C(C)C | 6.95% | -22.6% | -2.2% | 8.3% | 20.3% | 16.8% |
| COc1ccc(C2C(=O)c3ccc(OC)cc3OC2c2cccnc2)cc1 (stereo unspecified) | 14.9% | -8.8% | 53.7% | 29.6% | 45.8% | 25.2% |
| CC12CCCC1C1CC=C3CC(SC4CCC5(C)C(=CCC6C7CCCC7(C)CCC65)C4)CCC3(C)C1CC2 (stereo unspecified) | -2.05% | -0.25% | -21.5% | -37.9% | -17.6% | -21.6% |
| ClC1C2C=CC(C2)C12OCCO2 (stereo unspecified) | 2.35% | 11.7% | -1.6% | 6.85% | -10.7% | -18.4% |
| N#C/C(=N\Nc1ccc(F)cc1)C(=O)C1CC1 | 9.1% | 9.05% | 5.8% | 11.3% | 4.3% | 11.7% |
| Cc1ccc(OC(=O)NC(C)(C)C)cc1 | 0.8% | -18.9% | 11.2% | -35.1% | 11.8% | -12.5% |
| CCCCCCCCCCCCCC(=O)NCC(=O)NC(CO)C(=O)NC(CO)C(=O)NC(CCCCN)C(=O)NC(CO)C(=O)NC(CCCCN)C(=O)N1CCCC1C(=O)NC(CCCCN)C(=O)NC(CC(=O)O)C(N)=O (stereo unspecified) (Myristoyl-GSSKSKPKD-NH2; configuration not given here) | 7.25% | -2.55% | -3.9% | 6.1% | 10.3% | 14% |
| Nc1ncc2c(n1)-c1ccccc1OC2NC1CC1 (stereo unspecified) | 2.5% | 12.1% | -29.2% | -5.55% | -36.2% | -4.65% |
| Cc1noc(-c2ccccc2)c1N=Nc1ccccc1 | 11.6% | 12.1% | 28.1% | -34.2% | 45.1% | 28.5% |
| CCOC(=O)CCCN(c1sc(C)c(-c2ccccc2)c1C(=O)OCC)S(=O)(=O)c1ccc(C)cc1 | -16.6% | -3.25% | -14.6% | -29.3% | -3.75% | 4.5% |
| O=[N+]([O-])c1cccc2c(-c3nccc4c([N+](=O)[O-])cccc34)nccc12 | -16.9% | -1.35% | -19.4% | -21.8% | -16.2% | -19% |
